These results are taken from PubChem BioAssay (NCATS).

SMILES strings stand for the structures. Results filed as inconclusive are left out. The source made the active and inactive calls. Unless noted, how the calls were made is not given here.

The nature of test [1]: qHTS Assay for Identifying Gametocytocidal Compounds (AID 743244; active means well fitted curve in the direction sought with a large enough effect; an effect the other way counts as inactive or inconclusive; further: potency means the concentration at half of the fitted maximal effect;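 on max response: on the % scale 0 is the no-effect control and ±100 the full control effect; actives lower the fluorescent signal which means gametocytes are killed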). To be noted: P. falciparum 3D7 stage III-V gametocytes, alamarBlue, 72 h; max response: stronger effect = lower value. In a few lines: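 In this qHTS viability screen, late-stage 3D7 gametocytes are incubated with compound for 72 h, then with alamarBlue for 24 h; reduced resorufin fluorescence marks killing.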
(In general: In qHTS, concentration-response curves come from the screen itself.)

Test [2] can be described thus: qHTS profiling for inhibitors of Plasmodium falciparum (3D7) proliferation (AID 743322).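 Further: infected erythrocytes exposed to compound for 72 h before lysis; 100% = DMSO vehicle wells and 0% = 0.29 µM artemisinin.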 To be noted: P. falciparum 3D7 proliferation; at 28.7 µM (top of the series). In a few lines:
(§1)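 Erythrocytes infected with P. falciparum (0.3% parasitemia, 2.5% hematocrit) incubated with compounds 72 h at 37 C, 5% CO2. Lysis with saponin/Triton buffer containing SYBR Green I, overnight at room temperature in the dark; DNA fluorescence (485/535 nm) normalised to 0.29 uM artemisinin and DMSO.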

Test [3] is described as follows: qHTS profiling for inhibitors of Plasmodium falciparum (DD2) proliferation (AID 743323). To be noted: lower = more inhibition; at 28.7 µM (top of the series). The procedure, abridged: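 1536-well qHTS; infected RBCs 0.3% parasitemia/2.5% Hct final; cpd 72 h 37 C 5% CO2; lysis buffer + SYBR Green I, o/n RT dark; FI 485/535; norm. to 0.29 uM artemisinin and DMSO, plate-stack corrected.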

Test [4] can be described thus: qHTS profiling for inhibitors of Plasmodium falciparum (HB3) proliferation (AID 743324; active means well fitted curve in the direction sought with a large enough effect; an effect the other way counts as inactive or inconclusive;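 further: 100% = DMSO vehicle wells and 0% = artemisinin-treated control wells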). To be noted: Plasmodium falciparum HB3 blood-stage proliferation; at 28.7 µM (top of the series). In a few lines:
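P. falciparum HB3 grown in erythrocytes (0.3% parasitemia, 2.5% hematocrit final) with compound for 72 h at 37 C, 5% CO2. Parasite DNA detected by SYBR Green after saponin/triton lysis overnight; normalized to 0.29 uM artemisinin and DMSO.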

Test [5] can be described thus: qHTS profiling of the MIPE4 collection as inhibitors of Plasmodium falciparum (3D7) proliferation (AID 743344).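 Further: scaled between DMSO vehicle wells and 0.29 µM artemisinin as full inhibition.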 To be noted: P. falciparum 3D7 in erythrocytes, SYBR Green DNA fluorescence, 72 h; at 28.5 µM (top of the series) unless noted. In a few lines:
as §1

Test [6] is described as follows: qHTS profiling of the MIPE4 collection as inhibitors of Plasmodium falciparum (DD2) proliferation (AID 743345). To be noted: P. falciparum Dd2 in erythrocytes, SYBR Green DNA, 72 h; at 28.5 µM (top of the series) unless noted. The procedure, abridged: as §1
Test [7] is described as follows: qHTS assay for cell viability of HEK293 cells (AID 743288; active means well fitted curve in the direction sought with a large enough effect; an effect the other way counts as inactive or inconclusive; further: on the % scale 0 is the no-effect control and ±100 the full control effect; nearly all actives have a fitted effect of over 50% in size). To be noted: ATP luminescence (CellTiter-Glo), 18 h, stronger effect = lower value. In a few lines:
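Environmental chemicals tested in qHTS format against parental HEK293 cells; 18 h treatment, 37 C; read-out ATP luminescence (CellTiter-Glo), 30 min RT development.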

Test [8] in a line: qHTS assay for cell viability of the p53RE-bla HCT-116 cell line (AID 743292; active means well fitted curve in the direction sought with a large enough effect; an effect the other way counts as inactive or inconclusive; further: on the % scale 0 is the no-effect control and ±100 the full control effect; nearly all actives have a fitted effect of over 55% in size). In a few lines: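 Viability of compound-treated p53RE-bla HCT-116 cells is taken from ATP-dependent luciferase luminescence. Treatment lasts 16 h at 37 C after a 5 h settling period; detection follows 30 min at room temperature.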

For `N#Cc1ccc(COC[C@H]2O[C@@H](n3c(NCc4ccc(Cl)c(Cl)c4)nc4c(N)ncnc43)[C@@H](O)[C@@H]2O)cc1`, in test [1], the max response is -16.6% (inactive). The remaining parasite growth % (stronger effect = lower value) in test [2] came out at 37.7%. Further, the activity, percent of control in test [3] is 23.4%. Besides, the remaining proliferation (% of control), lower = more inhibition in test [4] came out at 21.1%. This compound came in with a parasite growth, % of DMSO control in test [5] of 20.4%. In test [6], this compound had a parasite growth remaining, % of DMSO control (lower = more inhibition) of 48.6%.
Take `COc1cc(C)c(Sc2cnc(NC(=O)c3ccc(CNC(C)C(C)(C)C)cc3)s2)cc1C(=O)N1CCN(C(C)=O)CC1` (centres undefined): the remaining parasite growth % (stronger effect = lower value) in test [2] is 8.84%. Moreover, the activity, percent of control in test [3] amounted to 8.81%. Further, the remaining proliferation (% of control), lower = more inhibition in test [4] worked out at 4.6%. Besides, the parasite growth remaining, % of DMSO control (lower = more inhibition) in test [6] is 11%.
`Cn1cc(C=CC(=O)c2cccc(F)c2)cc1C=CC(=O)NO`: in test [5], the parasite growth, % of DMSO control came out at 69.1%.
In the case of `COc1cc(C=CC(=O)CC(=O)C=Cc2ccc(O)c(OC)c2)ccc1O`, the remaining parasite growth % (stronger effect = lower value) in test [2] is -1.44%. Besides, the activity, percent of control in test [3] is -0.402%. Moreover, in test [4], the remaining proliferation (% of control), lower = more inhibition was 0.164%. Further, the parasite growth, % of DMSO control in test [5] turned out to be 4.86% [at 57.5 µM]. This compound returned a parasite growth remaining, % of DMSO control (lower = more inhibition) in test [6] of 7.94% [at 57.5 µM].
For `c1ccc2c(Oc3nc(Nc4ccc(N5CCOCC5)cc4)c4ncn(C5CCCCC5)c4n3)cccc2c1`, the remaining parasite growth % (stronger effect = lower value) in test [2] is -0.456%. Further, the activity, percent of control in test [3] was 1.45%. For the same compound, the remaining proliferation (% of control), lower = more inhibition in test [4] was -1.02%. Also, the parasite growth remaining, % of DMSO control (lower = more inhibition) in test [6] came out at 8.01%.
On to `O=C(O)CCCCCC(=O)NN=C1CCCC1`, for which, in test [2], the remaining parasite growth % (stronger effect = lower value) was 92.8%. For the same compound, the activity, percent of control in test [3] was found to be 96.4%. In test [4], the remaining proliferation (% of control), lower = more inhibition came to 107%. Further, the parasite growth, % of DMSO control in test [5] amounted to 101%.
Consider `OC[C@@H](O)[C@@H](O)[C@H](O)[C@@H](O)CO`, for which the max response in test [7] was -5.81% (inactive). In addition, the parasite growth, % of DMSO control in test [5] was 100%. In test [6], this compound returned a parasite growth remaining, % of DMSO control (lower = more inhibition) of 91.5%.
As to `COc1cccc2c1C(=O)c1c(O)c3c(c(O)c1C2=O)C[C@@](O)(C(=O)CO)C[C@H]3O[C@H]1C[C@H](N)[C@H](O)[C@H](C)O1`, the remaining parasite growth % (stronger effect = lower value) in test [2] was -4.47%. Further, the activity, percent of control in test [3] is -1.95%. Besides, the remaining proliferation (% of control), lower = more inhibition in test [4] was found to be 4.32%. Moreover, in test [5], the parasite growth, % of DMSO control was 3.34%. The compound also gave a parasite growth remaining, % of DMSO control (lower = more inhibition) in test [6] of 5.82%.
As to `COC(=O)C1C2CC3c4[nH]c5cc(OC)ccc5c4CCN3CC2CC(OC(=O)c2cc(OC)c(OC)c(OC)c2)C1OC` (centres undefined), the Potency in test [1] is 42.9 µM (active). Also, the remaining parasite growth % (stronger effect = lower value) in test [2] was found to be 1.2%. Besides, the activity, percent of control in test [3] was determined as 9.89%. Also, the remaining proliferation (% of control), lower = more inhibition in test [4] is 2.79%. For the same compound, the parasite growth, % of DMSO control in test [5] worked out at 10.2%. In test [6], the parasite growth remaining, % of DMSO control (lower = more inhibition) was determined as 39.3%.
As for `CC(C=CC1=C(C)CCCC1(C)C)=CC=CC(C)=CC(=O)Nc1ccc(O)cc1`, the compound was classed as inactive in test [8]. Also, in test [5], the parasite growth, % of DMSO control came to 4.7% [at 57.5 µM].
On to `Cc1cc(O)c2c(c1)C(=O)c1cccc(O)c1C2=O`, for which, in test [7], the max response was -7.7% (inactive). Besides, the compound was classed as inactive in test [8]. This compound also had a parasite growth, % of DMSO control in test [5] of 91.5%. The parasite growth remaining, % of DMSO control (lower = more inhibition) in test [6] was found to be 85.9%.
